The values below come from PubChem BioAssay (NCATS).

Structures are written as SMILES. Unmarked numbers belong to inactive results. Records with an inconclusive call do not appear. A call without a number means that no potency is given here. Calls of active or inactive are those of the source. Unless noted, calls follow the shape of the dose curve; as a rule, active = well fitted curve in the direction sought with a large enough effect; inconclusive = small, poorly fitted or top-dose-only effect, or another doubt; inactive = no such curve, though single readings can be large; an effect the other way counts as inactive or inconclusive. Where a SMILES comes first, the peptide text is derived from it. [ ]: non-standard residue; d: D form. The star is where a group is joined. ξ: configuration not given here. ξTyr(βOH) = NC(C(=O)O)C(O)c1ccc(O)cc1; Hexanoyl = CCCCCC(=O)*

Assay [1] can be described thus: P-glycoprotein substrates identified in KB-8-5-11 adenocarcinoma cell line, qHTS therapeutic library screen (AID 1346987). Also: nearly all actives have a fitted effect of over 65% in size. As to activity change, negative = cytotoxicity: series mostly up to about 44 µM. An outline of the steps: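 Compounds are pinned in dose-response onto KB-8-5-11 cells (500 cells/well, colchicine-free medium) and left 72 h at 37 degree C. CellTiter-Glo luminescence then yields AC50 values.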
For orientation: In qHTS, concentration-response curves come from the screen itself.

The nature of assay [2]: P-glycoprotein substrates identified in KB-3-1 adenocarcinoma cell line, qHTS therapeutic library screen (AID 1346986). Also: nearly all actives have a fitted effect of over 60% in size. An outline of the steps: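 72 h cell-killing screen, 500 cells/well, CellTiter-Glo luminescence. Paired lines KB-3-1/KB-8-5-11; P-gp dependence checked by tariquidar co-treatment and HEK-293 MDR-19 versus empty-vector cells.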
A further assay has as its target Furin (Homo sapiens) (UniProt P09958). As to the kind of experiment: Furin counterscreen qHTS for Zika virus inhibitors (AID 1347149). Also: nearly all actives have a fitted effect of over 70% in size. Also: potency is read from the fitted curve at half-maximal effect. The gist of the method:
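Counterscreen measures cleavage of 2 microM BOC-RVRR-AMC, below its ~15 microM Km, by 5 nM full-length human furin at pH 7.0 after a 15-min compound preincubation. Inhibition derives from the 15-min fluorescence increase at 37C.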
On the technique in general: Counterscreens check selectivity or assay interference.

The target of assay [3] is Peroxisome proliferator-activated receptor alpha (Homo sapiens) (UniProt Q07869). Description: qHTS assay for small molecule agonists of the peroxisome proliferator-activated receptor alpha (PPARalpha) signaling pathway (AID 651778). The note with it: PathHunter PPARalpha complementation, chemiluminescence, 6 h; stronger effect = higher value. The gist of the method:
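Cells plated at 2,000/well and held overnight at 37 C, 5% CO2, then compound added by pin tool for 6 hr; after PathHunter detection reagent and 60 min at room temperature, chemiluminescence from enzyme complementation was read.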

The target in assay [4] is Nuclear receptor ROR-gamma (Homo sapiens) (UniProt P51449). Description: qHTS assay for small molecule antagonists of the retinoid-related orphan receptor gamma (ROR-gamma) signaling pathway (AID 651802).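 Also: CHO cells with doxycycline-induced ROR-gamma expression; luciferase reporter luminescence driven by ROR response element; series mostly up to about 92 µM; nearly all actives have a fitted effect of over 60% in size.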 The gist of the method:
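Luminescence (One-Glo, 30 min RT) measured 16 h after compound addition and doxycycline induction at 37C. Reporter: RORE-luciferase under TET-inducible ROR-gamma in CHO cells.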

A short description of assay [5]: qHTS assay for small molecule agonists of the antioxidant response element (ARE) signaling pathway measured by Nrf2-dependant transcriptional activity (AID 720636; active = well fitted curve in the direction sought with a large enough effect in the repeat runs; an effect the other way counts as inactive or inconclusive;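 also: HepG2 cells with an ARE-driven luciferase reporter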). An outline of the steps: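 HepG2 ARE-luc reporter line, 1% dialyzed FBS; 6 hr attachment at 37 C, compound pinned in, 16 hr at 37 C/5% CO2; ONE-Glo, 30 min RT, luminescence read.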
A short description of assay [6]: qHTS assay for small molecule antagonists of the retinoid-related orphan receptor gamma (ROR-gamma) signaling pathway - cell viability counter screen (AID 720652; active = well fitted curve in the direction sought with a large enough effect in the repeat runs; an effect the other way counts as inactive or inconclusive;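 also: CHO reporter cells with doxycycline-induced ROR-gamma expression; series mostly up to about 92 µM; compound exposure lasted 16 hr before ATP read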). The gist of the method:
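Cytotoxicity counter screen: intracellular ATP (CellTiter-Glo luminescence) measured in the doxycycline-induced CHO RORE-luciferase reporter line after 16 hr compound exposure at 37 C, 5% CO2.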

A short description of assay [7]: qHTS assay for small molecule agonists of the antioxidant response element (ARE) signaling pathway measured by Nrf2-dependant transcriptional activity - cell viability counter screen (AID 720653; active = well fitted curve in the direction sought with a large enough effect in the repeat runs; an effect the other way counts as inactive or inconclusive). The following applies: ARE-bla HepG2 viability, CellTiter-Glo ATP luminescence, 16 h; stronger effect = lower value. An outline of the steps:
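ARE-bla HepG2 cells (2,000/well) rested 5 hrs at 37C/5% CO2, then exposed to compounds in DMSO for 16 hrs. Viability was read in the same wells as intracellular ATP by luminescence, 30 min at room temperature after reagent addition.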

Assay [8] in a line: qHTS assay for cell viability of HEK293 cells (AID 743288). Also: nearly all actives have a fitted effect of over 50% in size. The following applies: ATP luminescence (CellTiter-Glo), 18 h, stronger effect = lower value. An outline of the steps: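 Steps: plate 2,000 parental HEK293 cells per well; incubate ≥5 h, 37 C; add compounds in DMSO; incubate 18 h, 37 C; add CellTiter-Glo; wait 30 min at room temperature; read luminescence.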
Assay [9] is described as follows: qHTS assay for cell viability of the p53RE-bla HCT-116 cell line (AID 743292). Also: nearly all actives have a fitted effect of over 55% in size. The gist of the method:
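Luminescent ATP quantitation (CellTiter-Glo) served as the viability read-out; reagent was added after 16 h compound exposure at 37 C and read after 30 min at room temperature. Cells: p53RE-bla HCT-116, 4,000 per well.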

Furin (Homo sapiens), sequence (P09958 whole entry, looked up): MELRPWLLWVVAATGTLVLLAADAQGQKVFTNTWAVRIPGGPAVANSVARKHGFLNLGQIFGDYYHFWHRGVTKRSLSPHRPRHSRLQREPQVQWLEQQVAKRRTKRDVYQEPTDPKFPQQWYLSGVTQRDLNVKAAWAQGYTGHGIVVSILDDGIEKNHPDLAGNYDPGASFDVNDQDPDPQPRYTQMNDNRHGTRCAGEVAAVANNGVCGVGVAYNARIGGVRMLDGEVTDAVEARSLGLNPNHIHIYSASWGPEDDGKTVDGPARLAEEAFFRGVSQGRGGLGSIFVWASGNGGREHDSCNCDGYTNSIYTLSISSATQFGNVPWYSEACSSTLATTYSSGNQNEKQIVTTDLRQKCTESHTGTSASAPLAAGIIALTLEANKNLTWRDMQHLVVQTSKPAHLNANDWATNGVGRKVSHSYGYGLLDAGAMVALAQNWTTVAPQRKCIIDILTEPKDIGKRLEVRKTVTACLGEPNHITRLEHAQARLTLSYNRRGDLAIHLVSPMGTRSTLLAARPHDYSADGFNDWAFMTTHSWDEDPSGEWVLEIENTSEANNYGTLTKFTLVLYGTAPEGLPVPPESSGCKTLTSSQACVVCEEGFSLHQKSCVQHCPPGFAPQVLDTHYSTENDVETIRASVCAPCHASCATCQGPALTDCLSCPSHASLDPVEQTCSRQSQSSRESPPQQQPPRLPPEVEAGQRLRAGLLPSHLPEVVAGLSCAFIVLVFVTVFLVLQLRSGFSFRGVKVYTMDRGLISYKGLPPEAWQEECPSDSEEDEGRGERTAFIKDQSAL
Peroxisome proliferator-activated receptor alpha (Homo sapiens), sequence (Q07869 whole entry, looked up): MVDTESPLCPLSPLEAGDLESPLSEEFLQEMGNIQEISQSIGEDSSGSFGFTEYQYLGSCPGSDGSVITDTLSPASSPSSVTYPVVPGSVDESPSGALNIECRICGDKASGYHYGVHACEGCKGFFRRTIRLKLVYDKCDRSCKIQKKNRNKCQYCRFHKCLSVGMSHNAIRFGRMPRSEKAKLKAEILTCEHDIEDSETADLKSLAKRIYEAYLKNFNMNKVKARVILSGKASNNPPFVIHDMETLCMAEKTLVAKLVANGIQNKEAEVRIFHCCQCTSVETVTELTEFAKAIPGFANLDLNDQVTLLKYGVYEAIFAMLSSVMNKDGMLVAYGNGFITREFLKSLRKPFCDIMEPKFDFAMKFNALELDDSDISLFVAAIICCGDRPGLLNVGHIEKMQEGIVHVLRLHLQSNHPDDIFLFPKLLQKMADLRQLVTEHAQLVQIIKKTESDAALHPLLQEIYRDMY
Nuclear receptor ROR-gamma (Homo sapiens), sequence (P51449 whole entry, looked up): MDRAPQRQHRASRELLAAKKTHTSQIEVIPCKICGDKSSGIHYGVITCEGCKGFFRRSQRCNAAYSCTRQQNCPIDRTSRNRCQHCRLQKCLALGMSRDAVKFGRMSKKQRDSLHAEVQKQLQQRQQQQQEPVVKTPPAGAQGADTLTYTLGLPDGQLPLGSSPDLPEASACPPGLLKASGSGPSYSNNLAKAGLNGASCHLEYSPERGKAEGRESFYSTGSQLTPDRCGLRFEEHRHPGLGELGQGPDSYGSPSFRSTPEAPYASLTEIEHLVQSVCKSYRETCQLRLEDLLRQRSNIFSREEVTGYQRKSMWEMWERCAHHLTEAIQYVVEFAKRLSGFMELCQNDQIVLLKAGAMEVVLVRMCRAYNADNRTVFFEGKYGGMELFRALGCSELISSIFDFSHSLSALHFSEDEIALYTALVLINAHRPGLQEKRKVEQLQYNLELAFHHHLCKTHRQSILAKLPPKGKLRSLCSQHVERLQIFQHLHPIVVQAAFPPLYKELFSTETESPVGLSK

Regarding `Oc1ccc2c(-c3c(-c4ccccn4)nn4c3CCC4)ccnc2c1`, the Potency result in assay [1] was “inactive”.
For `CC(=O)OC12CC(C)C(OC(=O)c3ccccc3)C1/C=C(/C)C(OC(=O)c1ccccc1)CC(=O)C(C)(C)/C=C/C(C)C2=O` (configuration not stated), the Potency entry (in [2]; in [1]; with Furin (Homo sapiens)) was “inactive” in each case.
On to `CCCN(CCN1CCN(c2ccccc2OC)CC1)C1CCc2ncsc2C1` (configuration not stated), for which the Potency entry in assay [2] and in assay [1] was “inactive” throughout.
Take `O=C(OC[C@H]1O[C@H](O[C@]2(CO)O[C@H](CO)[C@@H](O)[C@@H]2O)[C@H](O)[C@@H](O)[C@@H]1O)c1ccc(O)cc1`: the Potency entry in [1] is “inactive”.
Same read-out and setting: as for `c1ccc2c(Nc3nnc(-c4ccncc4)s3)cccc2c1`, the entry is “inactive”.
In the case of `CC(C)=CC[C@H]1O[C@]2(O)C([C@H]3CCC4[C@@]5(C)CC[C@H](O[C@@H]6O[C@H](CO)[C@H](O)[C@H](O[C@@H]7O[C@H](CO)[C@@H](O)[C@H](O)[C@H]7O)[C@H]6O[C@@H]6O[C@@H](C)[C@H](O)[C@@H](O)[C@H]6O)C(C)(C)C5CC[C@@]4(C)[C@]3(C)[C@H]2O)[C@@]1(C)O` (some centres not stated), the activity change, negative = cytotoxicity in [1] was 9.26% [at 9.29 µM].
Regarding `CC/C=C/C(O)C(O)C1=C(C)C(=O)C2(O1)C(=O)NC(OC)(C(=O)c1ccccc1)C2O` (configuration not stated), the Potency result in assay [2] and in [1] was “inactive” each time.
Consider `C=CC(C)(CC/C=C(\C)C(=O)OC)OC1OC(COC(=O)CC(C)(O)CC(=O)O)C(O)C(O)C1O` (configuration not stated), for which the Potency entry in assay [1] is “inactive”.
In the case of `CC(C)CC(c1c(O)c(C=O)c(O)c(C=O)c1O)C1CCC(C)(O)C2CC(C(C)(C)O)CCC12C` (configuration not stated), the Potency entry (in assay [2]; in [1]; in the assay with Furin (Homo sapiens)) was “inactive” throughout.
As for `COc1cc(O)c2c(c1Cl)CC(C)OC2=O` (configuration not stated), the Potency entry in assay [1] is “inactive”.
On the same count and under the same terms, the value for `NC(=O)NCCCC(NC(=O)Cc1ccccc1)C(=O)O` (configuration not stated) was “inactive”; that for `C=CC(C)(CCC=C(C)C)O[C@@H]1O[C@H](CO)[C@@H](O)[C@H](O)[C@H]1O` (some centres not stated) was “inactive”.
With `C=C1[C@@H]2CC[C@@]3(C)[C@H](c4ccoc4)OC(=O)C[C@]13O[C@H]1CC(=O)C(C)(C)[C@H](C(O)C(=O)OC)[C@]12C` (some centres not stated), the Potency result in assay [2] and in assay [1] was “inactive” each time.
With `CC(C)C1NC(=O)CNC(=O)C2CCCN2C(=O)C(Cc2c[nH]c3ccccc23)NC(=O)CNC(=O)C(C(O)c2ccc(O)cc2)NC(=O)CNC1=O` (configuration not stated) (cyclo(G[ξTyr(βOH)]GWPGV); configuration not given here), in [1], the Potency result is “inactive”.
Same read-out and setting: as for `CCC(C)/C=C(C)/C=C/C(=O)C1CCC(O)C(C)(O)C1=O` (configuration not stated), the entry is “inactive”; as for `C=C(C)C1Cc2c(ccc3c2OCC(c2ccc(O)cc2O)C3)O1` (configuration not stated), “inactive”.
As to `O=C(Nc1ccccc1)Nc1ccc(-c2ccc(C(=O)C3CCCC3C(=O)O)cc2)cc1` (configuration not stated), the Potency result in assay [2] and in [1] was “inactive” each time. In the assay with Furin (Homo sapiens), the Potency was 55.5 µM (active).
For the compound `COc1ccc(CCC(=O)c2c(O)cc(O[C@@H]3O[C@H](CO)[C@@H](O)[C@H](O)[C@H]3O[C@@H]3O[C@@H](C)[C@H](O)[C@@H](O)[C@H]3O)cc2O)cc1O`, the max response in assay [3] is 0.724%; in assay [7], -0.966%; in assay [8], -4.69%. Also, the compound was classed as inactive in assay [4], in [5], in assay [6] and in assay [9]. The Potency result in assay [2] and in assay [1] was “inactive” throughout.
For the compound `C/C1=C\CC[C@]2(C)O[C@H]2C(=O)c2c(C)coc2C1`, in assay [1], the Potency entry was “inactive”.
As to `COc1ccc2c(c1)N1C(=O)C[C@@]34C=CC[N@+]5([O-])CC[C@H]2[C@H](CC3)[C@@]145`, the Potency result in assay [2] and in [1] was “inactive” each time.
Turning to `CC(=O)OC/C(=C/C(=O)O)CC[C@@H]1C(C)=CC(=O)[C@@H]2C(C)(C)CCC[C@@]12C`, in assay [1], the Potency entry was “inactive”.
Same read-out and setting: the value for `CN(C)C(=O)C(O)C(Cc1ccccc1)NC(=O)c1cc2cc(Cl)ccc2[nH]1` (configuration not stated) was “inactive”.
As for `C/C=C(\C)C(=O)OCC1OC(OC2OC(CO)C(O)C(O)C2O)C(O)C(O)C1O` (configuration not stated), the Potency entry in [2] and in [1] was “inactive” in each case.
Turning to `CCCCCC(=O)N1CCC[C@H]1C(=O)N[C@@H](Cc1ccc(O)cc1)C(=O)OC` (Hexanoyl-Pro-Tyr-OMe), the Potency result in assay [1] is “inactive”.
On to `COCC1OC(OC(C)(C)C2CCC3(C)C=C(C4CCC5C4(C)CC(O)C4OC(C(C)(C)O)CCC45C)CCC3O2)C(NC(C)=O)C(O)C1O` (configuration not stated), for which the Potency result in assay [1] is “inactive”.
Same read-out and setting: the value for `Cc1c(Cc2ccc3ccccc3n2)c2cc(F)ccc2n1CC(=O)O` was “inactive”; that for `C=C[C@H]1[C@H](O[C@@H]2O[C@H](CO)[C@@H](O)[C@H](O)[C@H]2O)OC=C(C(=O)OC)[C@H]1CCO` was “inactive”.
For the compound `COC(=O)[C@H](c1ccccc1Cl)N1CCC2SC(=O)C=C2C1` (some centres not stated), in [1], the Potency entry was “inactive”.
